In PubChem BioAssay (EPA / NIEHS):
Activity calls are given as the source filed them. Rule for the calls: active = hit-call score of the fitted dose curve at least 0.9, where 1 is the maximum; inactive = score below 0.9. Peptide text beside a SMILES is read from it.

How the values were obtained:
[1] = ATG_GLI_CIS: Attagene CIS-FACTORIAL HepG2 Assay for human Zinc Finger Protein GLI1 (AID 2282945); conditions: HepG2, Attagene cis-factorial reporter mRNA, GLI element; actives raise or lower the signal
Procedure, shortened: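 Bidirectional curve fits relative to DMSO, using reporter mRNA levels from RT-PCR plus capillary electrophoresis. Cells were HepG2 transiently carrying cis-regulated reporter constructs, harvested 24 h after dosing.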

[2] = target: Bile acid receptor (Homo sapiens) (UniProt Q96RI1); test: ATG_IR1_CIS: Attagene CIS-FACTORIAL HepG2 Assay for human Nuclear Receptor Subfamily 1 Group H Member 4 (NR1H4), IR1 submotif (AID 2282946); conditions: IR1 reporter transcription, actives raise or lower the signal
Procedure, shortened: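 HepG2 cells transiently transfected with multiplexed cis-element reporter units read endogenous transcription factor activity. After 24 h compound exposure, reporter mRNA was quantified by RT-PCR, fluorescent labelling, HpaI digestion and capillary electrophoresis; bidirectional fitting versus DMSO baseline.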

[3] = ATG_GRE_CIS: Attagene CIS-FACTORIAL HepG2 Assay for human Glucocorticoid Response Elements (GRE) (AID 2282947); conditions: HepG2 GRE cis-reporter, Attagene multiplex mRNA; actives raise or lower the signal
Procedure, shortened: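 Multiplexed cis-reporter mRNA induction, HepG2, 24 h post-dose. RT-PCR, FAM-labelled, HpaI-digested amplicons by CE. Bidirectional fit vs DMSO.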

[4] = ATG_ISRE_CIS: Attagene CIS-FACTORIAL HepG2 Assay for human Interferon Regulatory Factor 1 (IRF1) binding to an Interferon-Stimulated Response Element (ISRE) (AID 2282948); conditions: HepG2 ISRE cis-reporter (Attagene), mRNA transcription readout; actives raise or lower the signal
Procedure, shortened: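 Uses HepG2 liver cells transfected with cis-regulated reporters and measures mRNA 24 h post-dosing through RT-PCR, primer-extension labelling and capillary electrophoresis, with DMSO as negative control.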

[5] = ATG_M_32_CIS: Attagene CIS-FACTORIAL HepG2 Assay for M32 Transcription Factor (Internal Marker) (AID 2282949); conditions: HepG2 Attagene cis-factorial M32 reporter, mRNA; actives raise or lower the signal;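 note: background control marker of the multiplexed CIS panel rather than a real target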
Procedure, shortened: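 Transient MRTU transfection of HepG2; 24 h compound treatment; TriZol RNA, oligo(dT) RT, reporter PCR, 6-FAM primer extension, HpaI cut, CE. Gain/loss of signal vs DMSO.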

[6] = ATG_M_06_CIS: Attagene CIS-FACTORIAL HepG2 Assay for M06 Transcription Factor (Internal Marker) (AID 2282950); conditions: HepG2 Attagene CIS-FACTORIAL M06 internal marker reporter; actives raise or lower the signal
Procedure, shortened: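 Cells (HepG2, transiently carrying cis-driven reporter units) receive chemical for 24 h before RNA isolation. Reporter cDNA is PCR-amplified, FAM-labelled by primer extension, HpaI-digested and sized on a capillary analyser.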

[7] = target: Hypoxia-inducible factor 1-alpha (Homo sapiens) (UniProt Q16665); test: ATG_HIF1a_CIS: Attagene CIS-FACTORIAL HepG2 Assay for human Hypoxia Inducible Factor 1 (HIF1A) (AID 2282951); conditions: HepG2 Attagene cis-factorial HIF1a reporter transcription; actives raise or lower the signal
Procedure, shortened: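 Transient MRTU transfection of human HepG2 liver cells, 24 h compound treatment, then total RNA isolation, oligo(dT) reverse transcription, PCR amplification, fluorescent labelling and capillary electrophoresis of reporter fragments. Gain or loss relative to DMSO.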

[8] = target: Hepatocyte nuclear factor 6 (Homo sapiens) (UniProt Q9UBC0); test: ATG_HNF6_CIS: Attagene CIS-FACTORIAL HepG2 Assay for human Hepatocyte Nuclear Factor 6 (HNF6) (AID 2282952); conditions: HepG2 Attagene cis-factorial HNF6 reporter transcription; actives raise or lower the signal
Procedure, shortened: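 Endogenous factor activity read in transiently transfected HepG2 via promoter-regulated reporter transcripts. RNA harvested 24 h post-dosing, reverse-transcribed, PCR-amplified, FAM-labelled, HpaI-digested and resolved by capillary electrophoresis; fitted in both directions against DMSO.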

[9] = ATG_MRE_CIS: Attagene CIS-FACTORIAL HepG2 Assay for human Metal Responsive Element (MRE) (AID 2282954); conditions: HepG2 MRE cis-reporter transcription, Attagene multiplex; actives raise or lower the signal
Procedure, shortened: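 Multiplexed cis-reporter assay in human HepG2 liver cells, 24 h incubation with test chemical. Reporter transcripts measured by RT-PCR and capillary electrophoresis; values from bidirectional curve fitting versus DMSO.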

[10] = target: Heat shock factor protein 1 (Homo sapiens) (UniProt Q00613); test: ATG_HSE_CIS: Attagene CIS-FACTORIAL HepG2 Assay for human Heat Shock Transcription Factor 1 (HSE) (AID 2282953); conditions: HepG2 HSE cis-reporter, Attagene RNA transcription; actives raise or lower the signal
Procedure, shortened: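 Liver-derived HepG2 cells carry transiently introduced multiple reporter units governed by cis promoters. Reporter RNA measured 24 h post-dose through reverse transcription, PCR amplification, fluorescent labelling and capillary electrophoresis, normalised to DMSO.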

Measured: AC50

Bile acid receptor (Homo sapiens), sequence (Q96RI1 whole entry, looked up): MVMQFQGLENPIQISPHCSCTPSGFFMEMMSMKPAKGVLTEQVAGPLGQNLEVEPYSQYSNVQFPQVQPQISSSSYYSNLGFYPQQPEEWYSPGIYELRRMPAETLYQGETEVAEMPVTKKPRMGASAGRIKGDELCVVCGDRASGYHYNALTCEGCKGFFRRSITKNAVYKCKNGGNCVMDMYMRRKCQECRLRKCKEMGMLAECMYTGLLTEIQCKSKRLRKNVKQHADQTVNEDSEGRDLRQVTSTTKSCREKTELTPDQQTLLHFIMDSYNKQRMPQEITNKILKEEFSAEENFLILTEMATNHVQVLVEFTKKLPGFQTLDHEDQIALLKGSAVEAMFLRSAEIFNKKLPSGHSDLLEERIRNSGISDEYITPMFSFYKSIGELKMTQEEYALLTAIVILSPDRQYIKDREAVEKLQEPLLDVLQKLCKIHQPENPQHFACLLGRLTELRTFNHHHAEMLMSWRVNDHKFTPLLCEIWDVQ
Hypoxia-inducible factor 1-alpha (Homo sapiens), sequence (Q16665 whole entry, looked up, the tested form may be a part): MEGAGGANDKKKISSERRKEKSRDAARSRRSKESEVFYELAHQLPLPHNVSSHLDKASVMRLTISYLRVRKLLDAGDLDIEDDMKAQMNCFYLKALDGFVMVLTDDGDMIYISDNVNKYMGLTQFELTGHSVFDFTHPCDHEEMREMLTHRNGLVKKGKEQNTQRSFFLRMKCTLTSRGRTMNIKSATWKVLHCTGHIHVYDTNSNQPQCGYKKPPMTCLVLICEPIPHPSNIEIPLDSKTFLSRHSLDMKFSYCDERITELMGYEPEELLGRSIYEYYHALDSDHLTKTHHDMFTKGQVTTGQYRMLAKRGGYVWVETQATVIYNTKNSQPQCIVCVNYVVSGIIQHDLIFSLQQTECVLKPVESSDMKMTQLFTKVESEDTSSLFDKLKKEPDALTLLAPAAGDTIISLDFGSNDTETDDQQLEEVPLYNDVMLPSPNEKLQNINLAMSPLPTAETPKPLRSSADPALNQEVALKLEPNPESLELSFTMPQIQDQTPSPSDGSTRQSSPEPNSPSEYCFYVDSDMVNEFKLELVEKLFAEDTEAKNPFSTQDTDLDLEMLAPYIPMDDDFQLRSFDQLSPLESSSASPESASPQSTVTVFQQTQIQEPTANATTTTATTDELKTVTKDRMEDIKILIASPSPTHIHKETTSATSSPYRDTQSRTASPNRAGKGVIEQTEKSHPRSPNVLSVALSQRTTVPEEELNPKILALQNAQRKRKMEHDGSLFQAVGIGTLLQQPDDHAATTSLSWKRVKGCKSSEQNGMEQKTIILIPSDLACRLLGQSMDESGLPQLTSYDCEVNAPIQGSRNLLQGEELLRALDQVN
Heat shock factor protein 1 (Homo sapiens), sequence (Q00613 whole entry, looked up): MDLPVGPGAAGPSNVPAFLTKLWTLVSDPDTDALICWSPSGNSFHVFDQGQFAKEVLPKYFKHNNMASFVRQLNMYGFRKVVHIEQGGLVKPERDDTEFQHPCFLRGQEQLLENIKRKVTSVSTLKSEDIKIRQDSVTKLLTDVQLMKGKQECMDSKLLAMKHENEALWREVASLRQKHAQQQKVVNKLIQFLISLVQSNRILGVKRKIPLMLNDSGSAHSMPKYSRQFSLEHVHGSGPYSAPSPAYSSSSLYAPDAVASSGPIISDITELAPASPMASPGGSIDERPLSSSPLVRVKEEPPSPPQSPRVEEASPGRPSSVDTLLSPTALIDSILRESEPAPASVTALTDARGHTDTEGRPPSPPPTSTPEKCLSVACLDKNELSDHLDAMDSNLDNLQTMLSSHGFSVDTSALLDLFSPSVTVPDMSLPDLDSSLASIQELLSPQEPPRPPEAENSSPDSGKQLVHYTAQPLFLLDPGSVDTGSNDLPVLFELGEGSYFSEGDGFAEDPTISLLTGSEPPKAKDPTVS
Hepatocyte nuclear factor 6 (Homo sapiens), sequence (Q9UBC0 whole entry, looked up): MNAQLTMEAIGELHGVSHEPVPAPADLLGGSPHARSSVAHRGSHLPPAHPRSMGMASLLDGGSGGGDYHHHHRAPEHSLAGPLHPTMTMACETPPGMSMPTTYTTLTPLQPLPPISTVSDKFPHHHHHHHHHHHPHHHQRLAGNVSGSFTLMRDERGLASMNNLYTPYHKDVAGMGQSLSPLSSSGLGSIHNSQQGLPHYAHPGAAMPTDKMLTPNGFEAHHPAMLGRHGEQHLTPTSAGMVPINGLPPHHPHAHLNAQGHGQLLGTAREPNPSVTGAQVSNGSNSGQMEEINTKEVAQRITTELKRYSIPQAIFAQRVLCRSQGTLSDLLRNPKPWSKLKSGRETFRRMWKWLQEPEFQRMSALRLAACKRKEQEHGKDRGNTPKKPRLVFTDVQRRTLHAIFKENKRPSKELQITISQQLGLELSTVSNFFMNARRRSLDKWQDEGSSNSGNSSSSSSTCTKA

CC(C)(CO)COC(=O)C(C)(C)CO
not listed: [10]
inactive: all other assays above

CC(=O)OC1CCCCC1
not listed: [10]
inactive: all other assays above

CC(C)=CCCC(C)=CC#N
inactive: all assays above

C1CCSC1
not listed: [8]
inactive: all other assays above

CN(C)Cc1cc(CN(C)C)c(O)c(CN(C)C)c1
inactive: all assays above

CCCCCCCCCCCC(C)=O
active: [1] 166 µM | [8] 123 µM | [9] 179 µM
inactive: all other assays above

CCCCCCOc1ccc(N)cc1
inactive: all assays above

CCOC(=O)[C@H](O)[C@@H](O)C(=O)OCC
inactive: all assays above

CCc1occc(=O)c1O
not listed: [10]
inactive: all other assays above

CCOC(=O)C1=NOC(c2ccccc2)(c2ccccc2)C1
active: [7] 160 µM | [10] 143 µM
inactive: all other assays above

O=C(O)c1ccc2c(c1)C(=O)OC2=O
not listed: [8]
inactive: all other assays above

Oc1c(Cl)cc(Cl)c(Cl)c1Cl
active: [8] 51.7 µM | [9] 70.8 µM
inactive: all other assays above

CCc1cccc(CC)c1
inactive: all assays above

CC=CC(=O)OCC(C)C
inactive: all assays above

CCCCNS(=O)(=O)c1ccccc1
inactive: all assays above

CCC(C)N (stereo unspecified)
not listed: [10]
inactive: all other assays above

CCCCCCCCCCCCCCCCCCOS(=O)(=O)O
active: [2] 33.4 µM | [5] 53 µM | [6] 54.7 µM | [10] 54 µM | [9] 23.2 µM
inactive: [1] | [3] | [4] | [7]

C=CCNCC=C
active: [7] 28.3 µM
not listed: [8]
inactive: all other assays above

CCCCCCCOC(=O)c1ccc(O)cc1
active: [1] 45.7 µM | [2] 50.9 µM | [7] 59.9 µM | [9] 52.6 µM
inactive: all other assays above

O=S(=O)(O)c1ccc(Nc2nc(Nc3ccc(C=Cc4ccc(Nc5nc(Nc6ccc(S(=O)(=O)O)cc6)nc(N(CCO)CCO)n5)cc4S(=O)(=O)O)c(S(=O)(=O)O)c3)nc(N(CCO)CCO)n2)cc1
inactive: all assays above

C=C(C)C1CC=C(C)C(OC(C)=O)C1 (stereo unspecified)
inactive: all assays above

CCC1(C)C(=O)N(Cl)C(=O)N1Cl (stereo unspecified)
active: [4] 49.4 µM | [10] 52.1 µM | [9] 61.4 µM
inactive: all other assays above

CCC[Si](OC)(OC)OC
not listed: [8]
inactive: all other assays above

CC12CCC(CC1)C(C)(C)O2
inactive: all assays above

CCCCCC1=CCCC1=O
active: [5] 148 µM
inactive: all other assays above

COc1ccc(C(=O)/C(Br)=C\C(=O)O)cc1
active: [4] 57.2 µM | [7] 56.1 µM | [10] 174 µM | [9] 55.5 µM
inactive: all other assays above

COC(=O)[C@H](Cc1ccccc1)NC(=O)[C@@H](N)CC(=O)O (H-Asp-Phe-OMe)
inactive: all assays above

CC1OC(=O)C(C)OC1=O (stereo unspecified)
active: [7] 26.6 µM
not listed: [10]
inactive: all other assays above

CCCCCCCC(=O)OCC
inactive: all assays above

CC1=CP(=O)(c2ccccc2)CC1 (stereo unspecified)
not listed: [10]
inactive: all other assays above

Cc1cc(C)n(CO)n1
inactive: all assays above

Clc1cccnc1
inactive: all assays above

CCCCCCCCCCCCc1ccc(O)cc1
not listed: [10]
inactive: all other assays above

CCNc1nc(NC(C)(C)C)nc(OC)n1
inactive: all assays above

C=CCCCCCCCCOC(C)=O
inactive: all assays above

CCCCCCCCC(CO)CCCCCC (stereo unspecified)
active: [3] 126 µM | [8] 172 µM | [9] 158 µM
inactive: all other assays above

CC(C)=CCl
not listed: [8]
inactive: all other assays above

CCCCC(C=O)CC (stereo unspecified)
not listed: [6] | [10]
inactive: all other assays above

CC(=O)/C=C/C1C(C)=CCCC1(C)C (stereo unspecified)
not listed: [3]
inactive: all other assays above

CC(c1cc(C(C)(C)C)cc(C(C)(C)C)c1O)c1cc(C(C)(C)C)cc(C(C)(C)C)c1O
active: [2] 1.87 µM
not listed: [8]
inactive: all other assays above

CC(CC=O)CC(C)(C)C (stereo unspecified)
not listed: [3]
inactive: all other assays above

O=C(O)C(F)(F)C(F)(F)C(F)(F)C(F)(F)C(=O)O
not listed: [7]
inactive: all other assays above

CCN1CCCC1=O
not listed: [3]
inactive: all other assays above

CCOc1ccc(NC(N)=O)cc1
not listed: [5]
inactive: all other assays above

Nc1ccc(C(=O)O)cc1
not listed: [6]
inactive: all other assays above

CCC(C)(O)CCCC(C)C (stereo unspecified)
not listed: [6] | [8]
inactive: all other assays above

CCOB(OCC)OCC
not listed: [5] | [6] | [10]
inactive: all other assays above

CCc1cccc(C)c1N(C(=O)CS(=O)(=O)O)C(C)COC (stereo unspecified)
not listed: [5] | [8]
inactive: all other assays above

CC1(C)CC(O)CC(C)(C)N1[O]
active: [2] 27.7 µM
not listed: [3]
inactive: all other assays above

CCCCC/C=C\C/C=C\CCCCCCCC(=O)O
active: [2] 76.3 µM | [7] 26.6 µM | [10] 150 µM | [9] 149 µM
not listed: [3]
inactive: all other assays above

Cc1cc(=O)[nH]c(=O)[nH]1
not listed: [8] | [10]
inactive: all other assays above

C=C[Si](OCCOC)(OCCOC)OCCOC
not listed: [3]
inactive: all other assays above
